Test results published in PubChem BioAssay AID686979 (National Center for Advancing Translational Sciences (NCATS), 2013).
Where “and” joins values, the source holds several entries; their conditions need not be identical. Equal values may be shown once. In all, about 420,000 compounds went through this assay and about 50,000 (12%) were called active. Entries that show only a call come without a potency. Not shown: some 26% with an inconclusive outcome. This excerpt belongs to a sample that is enriched for actives. A number with no mark means an inactive call. Calls come from the whole dose curve; as a rule, active = well fitted inhibition curve with a large enough effect; inconclusive = small, poorly fitted or top-dose-only effect; inactive = flat fitted curve, though single readings scatter.

Test: qHTS for Inhibitors of human tyrosyl-DNA phosphodiesterase 1 (TDP1): qHTS in cells in presence of CPT; note: nearly all actives have a fitted effect of over 55% in size
Details: chicken DT40 Tdp1-/-;hTDP1 cells + 20 nM CPT, ATP luminescence, 48 h; series mostly up to 46.2 µM
Source text: Human tyrosyl-DNA phosphodiesterase 1 (TDP1) is a novel repair gene, and we propose to use it as a new target for anticancer drug development. TDP1 is not an essential protein, but under treatment with topoisomerase I poison (camptothecin: CPT), TDP1 works as a critical factor for cell survival. To directly identify novel TDP1 inhibitors active in a cellular environment, we have knocked-out the Tdp1 gene in chicken DT40 cells (Tdp1-/-) and generated a complemented counterpart cells that contains a stable transfection of the human TDP1 gene (Tdp1-/-;hTDP1 cells). For the primary screen, Tdp1-/-;hTDP1 cells will be exposed to small molecules in the presence or absence of CPT, and their growth kinetics will be evaluated after 48 hours by measuring ATP activity. […] The hit compounds will then be evaluated in the presence or absence of CPT using Tdp1-/- cells. […] In tertiary assays, biochemical gel-based assays will be used to assess whether the hit compounds specifically target TDP1. To this end, we have screened this cell line against the MLSMR in two primary screens. In one screen we add CPT and in the other we screen in the absence of CPT; this AID represents the screen where CPT was present. NIH Chemical Genomics Center [NCGC] NIH Molecular Libraries Probe Centers Network [MLPCN] MLPCN Grant: MH095538 Assay Submitter (PI): Yves Pommier, NCI
DT40-hTDP1 cells with 20 nM Camptothecin (add 20 microL of 1 mM CPT stock in 1 L of cell culture medium) were dispensed at 400 cells/5microL/well in tissue culture treated 1536-well white wall/solid bottom assay plates (Greiner Bio-One North America, NC, U.S.A.) using a Multidrop Combi 8 channel dispenser (Thermo Fisher, Waltham, MA, USA). 23 nL compounds and controls were transferred using the pin tool (Kalypsys, San Diego, CA, USA) to the assay plates. The assay plates were then incubated at 37 masculineC for a minimum 48 hr. Three microL of Cell Titer Glo solution was added to the plates and incubated at RT in dark for 30 min. Luminescence was read using ViewLux (Perkin Elmer) with 1 sec exposure slow speed, high gain and 2x binning.
Potency is the fitted concentration of half-maximal effect.

Structure (SMILES) | Potency | activity change, negative = growth inhibition
COC(=O)C1=C(c2ccccc2)C[C@@H]2CC[C@H]1N2C(=O)NCc1ccco1 | inactive | 
Cc1cc(-c2ccc(N)c(C)c2)ccc1N | inactive | 
CC(C)C(N)C(=O)OCCOCn1cnc2c(=O)[nH]c(N)nc21 (stereo not given) | 2.06 µM (active) | 
Nc1ccc(Cc2ccc(N)c(Cl)c2)cc1Cl | inactive | 
CCCCC/C=C\C/C=C\C/C=C\C/C=C\CCCCCC(=O)NCCO |  | -4.85% [at 4.12 µM]
COC(=O)CN1C(=O)C2(C(C(=O)OC)=C(N)Oc3ccccc32)C2=C1CC(C)(C)CC2=O (stereo not given) | inactive | 
CCC1(c2ccccc2)C(=O)NC(=O)N(C)C1=O (stereo not given) | inactive | 
O=C1NC(=O)N(Cc2ccco2)C(=O)/C1=C\c1ccc(-c2ccc(F)cc2)o1 | 20.6 µM (active) | 
Cc1ccc(-c2cc(C(=O)N3CCC4(CC3)OCCO4)no2)cc1 | inactive | 
COCCNC(=O)CN1C2CCC1CC(O)(c1cccnc1)C2 (stereo not given) | inactive | 
COC(=O)C1=C(c2cc3ccccc3s2)C[C@@H]2CC[C@H]1N2C(=O)NCCO | inactive | 
CCCCCn1c(=O)c(C(=O)NCc2ccccn2)c(O)c2ccccc21 | 20.6 µM (active) | 
CNC(=O)N(C)c1nnc(C(C)(C)C)s1 | inactive | 
CCOC(=O)C(O)(c1ccc(N)c(OC)c1)C(F)(F)F (stereo not given) | inactive | 
COC(=O)C1=C(c2ccc(Cl)c(C(F)(F)F)c2)C[C@@H]2CC[C@H]1N2C(=O)NC1CC1 | 14.6 µM (active) | 
CN(C)c1cccc(C(=O)Nc2nc3ccc(S(=O)(=O)NC(C)(C)C)cc3s2)c1 | 10.3 µM (active) | 
CN(C)C(=O)Oc1cc(OC(=O)N(C)C)cc(C(O)CNC(C)(C)C)c1 (stereo not given) | inactive | 
NS(=O)(=O)c1ccc(CCNC(=O)c2ccc(Cl)c(S(=O)(=O)N3CCCCCC3)c2)cc1 | 20.6 µM (active) | 
C[C@]12CCC3C(CC[C@H]4[C@H](O)[C@H](O)CC[C@]34C)C1CCC2=O (stereo not given in full) | 16.4 µM (active) | 
COc1ccccc1OC(=O)c1ccc(C)c(S(=O)(=O)N2CCOCC2)c1 | inactive | 
Cc1ccc(OC(=O)N(C)C[C@@H]2OCc3cnnn3CCCC(=O)N([C@H](C)CO)C[C@@H]2C)cc1 | inactive | 
c1ccc(CCN2CCC3(CC2)OCCO3)cc1 | inactive | 
C[N+]1(C)CCOC(O)(c2ccc(-c3ccc(C4(O)C[N+](C)(C)CCO4)cc3)cc2)C1 (stereo not given) | inactive | 
COc1cc(Cl)ccc1Nc1ncc(C(=O)N2CCN(c3ccccc3OC)CC2)c2ccccc12 | 14.6 µM (active) | 

Structure (SMILES) | Potency | activity change, negative = growth inhibition
Cc1ncsc1CCCl | inactive | 
CC(C)(Cc1c[nH]c2ccc(Cl)cc12)NCCOc1ccccc1OCC1CC1 | 21.1 µM (active) and 6.51 µM (active) | 
CCN(CC)c1ccc([N+](=O)[O-])c2cccnc12 | inactive | 
COc1ccc(N=Cc2c(O)n(C)c(=O)[nH]c2=O)cc1 | inactive | 
CN(C)/C=C(\C=[N+](C)C)c1[nH]ncc1[N+](=O)[O-] | inactive | 
Cc1nn(Cc2ccccc2Cl)c(Cl)c1C(=O)OC(C(=O)NC(N)=O)C(C)C (stereo not given) | inactive | 
COC(=O)C1=C(c2ccc(C(C)=O)cc2)C[C@@H]2CC[C@H]1N2C(=O)NCCNC(C)=O | inactive | 
Cc1ccc(C(C)C)c(OCC(=O)N2CCN(CC(=O)N3CCOCC3)CC2)c1 | inactive | 
NCC(O)c1ccc(O)cc1 (stereo not given) | inactive | 
COc1ccc(NC(=O)N2Cc3ccccc3-n3nncc3C2)cc1 | inactive | 
COc1ccc(C2Oc3c(I)c(OC)cc(OC)c3CC2O)cc1OC (stereo not given) | inactive | 
Cc1cc(C)c2c(c1)NP(=S)(c1ccccc1)N2 (stereo not given) | inactive | 
CCC(C)n1c(O)c(/C=N/Nc2nc3c(c(=O)n(C)c(=O)n3C)n2C)c(=O)[nH]c1=S (stereo not given) | inactive | 
CC(C)(C)[C@]1(O)C[C@@H]2OC(=O)C[C@@]23C(=O)O[C@@H]2OC(=O)[C@H](O)[C@]213 | inactive | 
O=c1[nH]c(O)c(C=Nc2cc(F)cc(F)c2)c(=O)[nH]1 | inactive | 
C#C[C@]1(OC(=O)CCCCCC)CC[C@H]2[C@@H]3CCC4=CC(=O)CC[C@@H]4[C@H]3CC[C@@]21C | inactive | 
CCOC(=O)CC(SP1(=S)OCC2(CCCCO2)C(C2CCCCO2)O1)C(=O)OCC (stereo not given) | inactive | 
c1cc2c(c(NC3=NCCCS3)c1)CCCC2 | inactive | 
CCCC[N+]1(C)C2CC(OC(=O)C(CO)c3ccccc3)CC1C1OC12 (stereo not given) | inactive | 
CN(C)C(=O)Oc1ccc(OCc2cccc[n+]2C)cc1 | inactive | 
Clc1cccc(Cl)c1Cl | inactive | 
N=c1ccccn1Cc1ccccc1 | inactive | 
COc1ccc(-c2nn(CCC#N)cc2C(=O)Nc2ccc(C(C)=O)cc2)cc1 | inactive | 
O=C(NC(=S)N1C[C@H]2C[C@H](C1)c1cccc(=O)n1C2)c1ccc(F)cc1 | inactive | 

Structure (SMILES) | Potency | activity change, negative = growth inhibition
CN(C)C1C(=O)C(C(N)=O)=C(O)[C@@]2(O)C(=O)C3=C(O)c4c(O)cccc4[C@@](C)(O)C3C[C@@H]12 (stereo not given in full) | 21.1 µM (active) | 
CC1C(=O)OC2CCN3CC=C(COC(=O)C(C)(O)C1(C)O)C23 (stereo not given) | 5.8 µM (active) | 
CCOP(=O)(OCC)C(NC(=O)c1ccc(OC)cc1)C(Cl)(Cl)Cl (stereo not given) | inactive | 
O=C(c1cc(-c2ccncc2)nc2ccccc12)N1CCC2(CC1)OCCO2 | inactive | 
COc1cc(C(=O)N2Cc3ccc(Br)cc3-n3nncc3C2)cc(OC)c1OC | inactive | 
CCC(=NCCCO)c1c(O)n(-c2ccc(OC)cc2)c(=O)[nH]c1=O | inactive | 
Cc1ccccc1N1C(=O)NC(=O)/C(=C\c2cc(C)n(C)c2C)C1=O | inactive | 
CC(C)c1c(CN(C)C(C)Cc2ccccc2)n(C)n(-c2ccccc2)c1=O (stereo not given) | inactive | 
Clc1ccc([C@@H]2C[C@H]3CC[C@@H]2N3)cn1 | inactive | 
CC=C(C)C(=O)OC1CCN2CC=C(COC(=O)C(O)(C(C)OC)C(C)(C)O)C12 (stereo not given) | inactive | 
COc1cc(C[C@H](C)N)c(OC)cc1Br | inactive | 
CC(=O)c1c(O)c(C)c(O)c(Cc2c(O)c3c(c(C(=O)/C=C\c4ccccc4)c2O)OC(C)(C)C=C3)c1O | 13.3 µM (active) | 
Oc1ccc2c3c1OC1[C@H](O)CC[C@@]4(O)[C@@H](C2)N(CC2CC2)CC[C@]314 (stereo not given in full) | inactive | 
CCN1c2nc3c(C)cccn3c(=O)c2CC2(C(=O)N(C)C(=O)N(C)C2=O)C1C (stereo not given) | inactive | 
CCCCCCN=C(CC)c1c(O)n(CCCC)c(=O)[nH]c1=O | 14.6 µM (active) | 
CC(C)(C)c1ccc(S(=O)(=O)Nc2ccc(O)c(Sc3nc4ccccc4s3)c2)cc1 | 18.4 µM (active) | 
CC[N+](C)(CC)CCC[n+]1c(-c2ccccc2)c2cc(N)ccc2c2ccc(N)cc21 | 2.58 µM (active) | 
CC[C@]1(O)C(=O)OCc2c1cc1n(c2=O)Cc2cc3ccccc3nc2-1 | 0.0168 µM (active) | 
CN1CCC(N(C)Cc2cccnc2)CC1 | inactive | 
Cc1cccc2c3c(ccc12)C1=C(C(=O)C3=O)C(C)CO1 (stereo not given) | 4.11 µM (active) | 
O=C(CCC(=O)N1C[C@H]2C[C@@H](C1)c1cccc(=O)n1C2)NCc1ccccc1C(F)(F)F | inactive | 
C[C@@]12CCC3C(CC[C@@H]4CC(O)CC[C@@]34C)C1CCC2O (stereo not given in full) | inactive | 
CC(C)N(CC#CCC1(O)c2ccccc2-c2ccccc21)C(C)C | inactive | 
COc1ccc(C)cc1N(CC(=O)N1CCC(C)CC1)S(=O)(=O)c1ccc(C)cc1 | 18.4 µM (active) | 

Structure (SMILES) | Potency | activity change, negative = growth inhibition
c1cncc(CNCCc2c[nH]c3ccccc23)c1 | inactive | 
CN1CC[C@H](c2c(O)cc(O)c3c(=O)cc(-c4ccccc4Cl)oc23)[C@H](O)C1 | 0.0944 µM (active) | 
COc1ccc(Br)cc1CNCCc1cccc(Cl)c1 | 18.4 µM (active) | 
COc1cccc(C(=O)N2C[C@H]3C[C@@H](C2)c2cccc(=O)n2C3)c1 | inactive | 
COC(=O)C1=C(c2cccc(OCc3ccccc3)c2)C[C@@H]2CC[C@H]1N2C(=O)NNCc1ccccc1 | 20.6 µM (active) | 
Cc1cccc(-n2c(O)c(C=NC34CN5CN(CN(C5)C3)C4)c(=O)[nH]c2=O)c1 | inactive | 
CCOc1cccc(=NC2CCCCC2)c2c(C)[nH]c(C)c12 | 5.8 µM (active) | 
Cc1ccc(NC(=O)CN(C)CC(=O)Nc2cccc(F)c2)cc1[N+](=O)[O-] | 1.84 µM (active) | 
CC1=C2C(=O)C3C(CC=C4CC(OC5OC(O)C(O)C(O)C5CO)CCC43C)C2CCC12OC1CC(C)CNC1C2C (stereo not given) | inactive | 
CCN1C[C@]2(COC)C(O)C[C@H](OC)[C@@]34C5C[C@]6(O)C(OC)C(O)[C@](OC(C)=O)(C5C6OC(=O)c5ccccc5)C(C(OC)C23)C14 (stereo not given in full) | inactive | 
O=C(Cc1ccc(Cl)cc1)NCCN1CCN(C(=O)Cc2ccc(Cl)cc2)CC1 | inactive | 
NC(=O)Cn1cc(C(=O)c2ccccc2F)c2ccccc21 | inactive | 
CCc1ccc(N(CC)C(=O)CCn2cnc3onc(-c4ccc(F)cc4)c3c2=O)cc1 | 16.4 µM (active) | 
CC1CCCN1CCC(C(N)=O)(c1ccccc1)c1ccccc1 (stereo not given) | inactive | 
CC(C)Nc1nc(Cl)nc(NC(C)C)n1 | inactive | 
CC(=O)Nc1ccccc1C(=O)OCC(=O)c1cccc2ccccc12 | inactive | 
CO[C@@H]1C[C@@H](C[C@H]2CC[C@H](C)[C@@H]([C@@H](C)C(=O)O)O2)O[C@]2(O[C@](C)([C@H]3CC[C@@](C)(C4OC([C@H]5O[C@@](O)(CO)[C@H](C)C[C@@H]5C)C[C@@H]4C)O3)C[C@H]2C)[C@@H]1C (stereo not given in full) | 0.588 µM (active) | 
Nc1ccc([N+](=O)[O-])cc1 | inactive | 
CC1(C)OC[C@@H](COC(=O)CCc2ccc(OC[C@@H](O)CNCCNC(=O)N3CCOCC3)cc2)O1 | inactive | 
CCOC(=O)CNC(=O)N1Cc2cc(N3CCCCC3)ccc2-n2nncc2C1 | inactive | 
CNC(=S)N/N=C1\C2CN3CCN(C2)CC1(c1ccccc1)C3 | inactive | 
O=C(CCN1CCCCC1)NCC(=O)Nc1ccc(Br)cc1C(=O)c1ccccc1 | 18.4 µM (active) | 
CCOP(=O)(OCC)C(NC(=O)c1ccc(C)cc1)C(Cl)(Cl)Cl (stereo not given) | inactive | 
